Source: PubChem BioAssay
The source made the active and inactive calls.

Experiments:
[1] = small molecules captured by biotinylated probe aFSTL3 – biochemical, small-molecule microarray, fluorescence 635/667, stem cell growth factor project, primary screen (AID 1064); conditions: higher = more signal;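 note: measures binding of the biotinylated anti-FSTL3 antibody to printed compounds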
[2] = binders from COS7 lysate, DM2A8 probe, primary screen, torsin A project, cell lysate, small-molecule microarray, fluorescence 635/667 (AID 1065); conditions: higher = more signal, COS7 lysate expressing mutant human TOR1A
[3] = small molecules captured by biotinylated probe aFGF2 – biochemical, small-molecule microarray, fluorescence 635/667, stem cell growth factor project, primary screen (AID 1067); conditions: higher = more signal;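 note: measures binding of biotinylated aFGF2 protein to printed compounds on slides; z-score merges feature fluorescence and signal-to-noise across triplicate slides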
[4] = small molecules captured by biotinylated probe aFGF10 – biochemical, small-molecule microarray, fluorescence 635/667, stem cell growth factor project, primary screen (AID 1071); conditions: higher = more signal;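 note: score merges 667 nm spot intensity and signal to noise from triplicate slides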
[5] = biological target: Neurogenic locus notch homolog protein 2 (Homo sapiens) (UniProt Q04721); experiment: small molecules binding Notch2 protein – biochemical, small-molecule microarray, 635 nm fluorescence, stem cell growth factors, primary screen (AID 1073); conditions: higher = more signal
[6] = biological target: Pro-neuregulin-1, membrane-bound isoform (Homo sapiens) (UniProt Q02297); experiment: small molecules binding neuregulin-1 protein – biochemical, small-molecule microarray, fluorescence 635/667, psychiatric disease protein project, primary screen (AID 1075); conditions: NRG1 binding, 635 nm fluorescence, higher = more signal;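 note: score combines 667 nm spot fluorescence with signal to noise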
[7] = system: Neuregulin-1 EGF-like domain; experiment: small molecules binding NRG1 EGF domain – biochemical, small-molecule microarray, 635 nm fluorescence, primary screen (AID 1081); conditions: higher = more signal;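 note: binding of the protein to compounds printed on small-molecule microarray slides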
[8] = FRG1 expression reporter modulators in myotubes – cell-based, C2C12 myotubes, firefly/Renilla luciferase, luminescence, FRG1 inhibition for FSHD, primary screen (AID 1084); conditions: FRG1 promoter luciferase, higher = more signal, called active from +8 up or from −8 down
[9] = small molecules captured by biotinylated probe aFST – biochemical, small-molecule microarray, fluorescence 635/667, stem cell growth factor project, primary screen (AID 1086); conditions: higher = more signal;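 note: score merges 667 nm fluorescence with signal-to-noise of each printed compound spot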
[10] = binders of probe aHhip on microarray, primary screen, stem cell growth factor project, biochemical, small-molecule microarray, fluorescence 635/667 (AID 1087); conditions: higher = more signal;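 note: score merges spot fluorescence at 667nm with spot signal to noise ratio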
[11] = system: PRMT1 (protein arginine N-methyltransferase 1); experiment: small molecules binding arginine methyltransferase PRMT1 – biochemical, small-molecule microarray, 635 nm fluorescence, primary screen (AID 1088); conditions: higher = more signal;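 note: binding of Prmt1 protein to compounds spotted on small-molecule microarray slides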
[12] = growth effects on S. cerevisiae YJM789 – YJM789 clinical isolate, OD600, 24 h, basal, primary screen (AID 1089); conditions: higher = more signal, called active from +8 up or from −8 down;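 note: growth of clinical yeast isolate S. cerevisiae YJM 789 seeded 1000 cells per well; test concentration not given here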
[13] = S. pombe growth modifiers, basal conditions – strain 972, OD600, 24 h, no modulator, primary screen (AID 1090);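 note: basal condition with compound alone and no growth modifier present; test concentration not given here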; conditions: S. pombe 972 growth, higher = more signal, called active from +8 up or from −8 down
[14] = budding yeast growth modifiers under rapamycin – strain BY4716, OD600, 96 h, primary screen (AID 1091); note: test concentration not given here; conditions: S. cerevisiae BY4716 + rapamycin, higher = more signal, called active from +8 up or from −8 down
[15] = biological target: Torsin-1A-interacting protein 2 (Homo sapiens) (UniProt Q8NFQ8); experiment: small molecules binding lysate-expressed LULL1 – cell lysate, human LULL1 lysate, 635/667 nm fluorescence, primary screen (AID 1092); conditions: small-molecule microarray, hLULL1 lysate binding, 635 nm fluorescence; higher = more signal;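 note: probe is lysate of COS7 cells overexpressing human LULL1; score merges per-feature 667 nm fluorescence with signal-to-noise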
[16] = optical density change of DRC41 E. coli – strain DRC41, OD650, 24 h, E. coli filamentation project, primary screen (AID 1093);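 note: MC1000 strain lacking acrAB efflux and sulA so SOS filamentation is blocked; test concentration not given here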; conditions: E. coli DRC41 growth, higher = more signal, called active from +8 up or from −8 down
[17] = probe aLefty2 binding to arrayed compounds – biochemical, biotinylated probe, 635/667 nm fluorescence, primary screen (AID 1094); conditions: small-molecule microarray, higher = more signal;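 note: score merges spot fluorescence near 667 nm with spot signal-to-noise ratio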
[18] = system: Noggin (protein binding on small-molecule microarray); experiment: small molecules binding Noggin protein – biochemical, 635/667 nm fluorescence, primary screen (AID 1095); conditions: 635 nm fluorescence, higher = more signal;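 note: score merges 667 nm feature fluorescence with signal to noise over triplicate slides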
[19] = biological target: Neurogenic locus notch homolog protein 3 (Homo sapiens) (UniProt Q9UM47); experiment: small molecules binding NOTCH3 protein – biochemical, 635/667 nm fluorescence, primary screen (AID 1096); conditions: small-molecule microarray, 635 nm fluorescence, higher = more signal
[20] = probe aEGFR binding to arrayed compounds – biochemical, biotinylated probe, 635/667 nm fluorescence, primary screen (AID 1097); conditions: small-molecule microarray, higher = more signal;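 note: probe is a biotinylated anti-EGFR antibody binding compounds printed on slides; score combines fluorescence near 667 nm and signal to noise of each spot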

Chain of Neurogenic locus notch homolog protein 2 (Homo sapiens) (Q04721 whole entry, looked up, canonical isoform): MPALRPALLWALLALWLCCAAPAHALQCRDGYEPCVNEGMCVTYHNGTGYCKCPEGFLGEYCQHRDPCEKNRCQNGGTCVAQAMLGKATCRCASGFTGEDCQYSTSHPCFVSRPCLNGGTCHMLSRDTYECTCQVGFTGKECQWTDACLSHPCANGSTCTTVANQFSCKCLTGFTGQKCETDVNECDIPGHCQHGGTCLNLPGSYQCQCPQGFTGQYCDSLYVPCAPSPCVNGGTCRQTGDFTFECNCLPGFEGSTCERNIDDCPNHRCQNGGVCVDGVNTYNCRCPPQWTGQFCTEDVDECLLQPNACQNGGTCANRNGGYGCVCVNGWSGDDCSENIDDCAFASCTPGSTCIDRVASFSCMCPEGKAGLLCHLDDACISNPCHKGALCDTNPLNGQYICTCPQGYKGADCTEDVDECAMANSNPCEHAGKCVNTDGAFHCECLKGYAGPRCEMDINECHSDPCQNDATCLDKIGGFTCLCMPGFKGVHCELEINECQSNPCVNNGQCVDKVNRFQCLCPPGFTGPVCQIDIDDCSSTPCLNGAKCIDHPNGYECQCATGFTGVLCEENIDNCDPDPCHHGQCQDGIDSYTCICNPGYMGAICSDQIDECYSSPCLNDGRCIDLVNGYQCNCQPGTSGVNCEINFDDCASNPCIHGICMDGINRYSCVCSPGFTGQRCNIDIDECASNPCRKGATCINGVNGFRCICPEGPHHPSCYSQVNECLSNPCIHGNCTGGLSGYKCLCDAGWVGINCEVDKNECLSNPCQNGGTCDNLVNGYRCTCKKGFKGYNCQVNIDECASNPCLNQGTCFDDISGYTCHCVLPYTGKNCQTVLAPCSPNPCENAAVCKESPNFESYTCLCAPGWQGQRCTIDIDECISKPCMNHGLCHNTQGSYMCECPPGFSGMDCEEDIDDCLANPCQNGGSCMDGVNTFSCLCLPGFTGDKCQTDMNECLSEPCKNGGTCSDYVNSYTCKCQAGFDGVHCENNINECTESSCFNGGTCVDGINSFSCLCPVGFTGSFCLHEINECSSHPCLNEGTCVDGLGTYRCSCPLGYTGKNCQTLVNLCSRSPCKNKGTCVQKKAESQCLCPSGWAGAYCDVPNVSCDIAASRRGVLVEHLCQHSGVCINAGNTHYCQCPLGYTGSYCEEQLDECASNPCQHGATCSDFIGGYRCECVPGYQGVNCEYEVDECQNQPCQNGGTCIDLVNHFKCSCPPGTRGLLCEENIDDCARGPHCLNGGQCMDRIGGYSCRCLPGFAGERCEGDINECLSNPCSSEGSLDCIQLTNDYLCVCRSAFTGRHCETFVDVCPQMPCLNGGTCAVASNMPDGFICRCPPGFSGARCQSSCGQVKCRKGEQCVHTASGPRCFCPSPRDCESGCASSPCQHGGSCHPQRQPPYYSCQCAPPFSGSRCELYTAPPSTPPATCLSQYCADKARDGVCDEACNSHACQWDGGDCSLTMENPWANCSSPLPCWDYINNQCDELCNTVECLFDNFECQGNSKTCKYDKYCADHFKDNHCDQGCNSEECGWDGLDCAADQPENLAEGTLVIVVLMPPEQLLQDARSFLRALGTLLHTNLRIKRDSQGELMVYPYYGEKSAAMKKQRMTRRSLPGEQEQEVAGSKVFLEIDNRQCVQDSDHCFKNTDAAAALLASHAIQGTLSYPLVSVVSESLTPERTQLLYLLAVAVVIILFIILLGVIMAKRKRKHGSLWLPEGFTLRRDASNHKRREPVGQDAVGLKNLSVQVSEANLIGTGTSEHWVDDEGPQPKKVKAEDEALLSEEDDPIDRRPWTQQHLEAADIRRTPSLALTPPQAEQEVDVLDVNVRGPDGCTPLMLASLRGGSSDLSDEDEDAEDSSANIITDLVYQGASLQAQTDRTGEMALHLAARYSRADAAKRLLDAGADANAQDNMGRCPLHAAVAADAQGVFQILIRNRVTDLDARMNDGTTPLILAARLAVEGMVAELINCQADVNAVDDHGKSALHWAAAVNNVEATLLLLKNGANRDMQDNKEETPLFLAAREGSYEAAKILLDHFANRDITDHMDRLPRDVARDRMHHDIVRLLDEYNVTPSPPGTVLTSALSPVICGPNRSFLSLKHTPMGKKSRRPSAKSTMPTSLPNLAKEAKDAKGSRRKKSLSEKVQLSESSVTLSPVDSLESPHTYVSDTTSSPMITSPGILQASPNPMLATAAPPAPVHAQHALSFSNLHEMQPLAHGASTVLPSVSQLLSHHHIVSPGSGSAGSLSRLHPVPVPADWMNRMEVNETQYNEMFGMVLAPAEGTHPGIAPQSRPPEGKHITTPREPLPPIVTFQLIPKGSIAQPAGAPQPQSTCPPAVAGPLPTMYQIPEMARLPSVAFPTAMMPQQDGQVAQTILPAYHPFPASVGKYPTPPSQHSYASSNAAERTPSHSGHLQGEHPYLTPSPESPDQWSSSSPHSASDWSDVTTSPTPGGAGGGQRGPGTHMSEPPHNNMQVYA
Chain of Neurogenic locus notch homolog protein 3 (Homo sapiens) (Q9UM47 whole entry, looked up): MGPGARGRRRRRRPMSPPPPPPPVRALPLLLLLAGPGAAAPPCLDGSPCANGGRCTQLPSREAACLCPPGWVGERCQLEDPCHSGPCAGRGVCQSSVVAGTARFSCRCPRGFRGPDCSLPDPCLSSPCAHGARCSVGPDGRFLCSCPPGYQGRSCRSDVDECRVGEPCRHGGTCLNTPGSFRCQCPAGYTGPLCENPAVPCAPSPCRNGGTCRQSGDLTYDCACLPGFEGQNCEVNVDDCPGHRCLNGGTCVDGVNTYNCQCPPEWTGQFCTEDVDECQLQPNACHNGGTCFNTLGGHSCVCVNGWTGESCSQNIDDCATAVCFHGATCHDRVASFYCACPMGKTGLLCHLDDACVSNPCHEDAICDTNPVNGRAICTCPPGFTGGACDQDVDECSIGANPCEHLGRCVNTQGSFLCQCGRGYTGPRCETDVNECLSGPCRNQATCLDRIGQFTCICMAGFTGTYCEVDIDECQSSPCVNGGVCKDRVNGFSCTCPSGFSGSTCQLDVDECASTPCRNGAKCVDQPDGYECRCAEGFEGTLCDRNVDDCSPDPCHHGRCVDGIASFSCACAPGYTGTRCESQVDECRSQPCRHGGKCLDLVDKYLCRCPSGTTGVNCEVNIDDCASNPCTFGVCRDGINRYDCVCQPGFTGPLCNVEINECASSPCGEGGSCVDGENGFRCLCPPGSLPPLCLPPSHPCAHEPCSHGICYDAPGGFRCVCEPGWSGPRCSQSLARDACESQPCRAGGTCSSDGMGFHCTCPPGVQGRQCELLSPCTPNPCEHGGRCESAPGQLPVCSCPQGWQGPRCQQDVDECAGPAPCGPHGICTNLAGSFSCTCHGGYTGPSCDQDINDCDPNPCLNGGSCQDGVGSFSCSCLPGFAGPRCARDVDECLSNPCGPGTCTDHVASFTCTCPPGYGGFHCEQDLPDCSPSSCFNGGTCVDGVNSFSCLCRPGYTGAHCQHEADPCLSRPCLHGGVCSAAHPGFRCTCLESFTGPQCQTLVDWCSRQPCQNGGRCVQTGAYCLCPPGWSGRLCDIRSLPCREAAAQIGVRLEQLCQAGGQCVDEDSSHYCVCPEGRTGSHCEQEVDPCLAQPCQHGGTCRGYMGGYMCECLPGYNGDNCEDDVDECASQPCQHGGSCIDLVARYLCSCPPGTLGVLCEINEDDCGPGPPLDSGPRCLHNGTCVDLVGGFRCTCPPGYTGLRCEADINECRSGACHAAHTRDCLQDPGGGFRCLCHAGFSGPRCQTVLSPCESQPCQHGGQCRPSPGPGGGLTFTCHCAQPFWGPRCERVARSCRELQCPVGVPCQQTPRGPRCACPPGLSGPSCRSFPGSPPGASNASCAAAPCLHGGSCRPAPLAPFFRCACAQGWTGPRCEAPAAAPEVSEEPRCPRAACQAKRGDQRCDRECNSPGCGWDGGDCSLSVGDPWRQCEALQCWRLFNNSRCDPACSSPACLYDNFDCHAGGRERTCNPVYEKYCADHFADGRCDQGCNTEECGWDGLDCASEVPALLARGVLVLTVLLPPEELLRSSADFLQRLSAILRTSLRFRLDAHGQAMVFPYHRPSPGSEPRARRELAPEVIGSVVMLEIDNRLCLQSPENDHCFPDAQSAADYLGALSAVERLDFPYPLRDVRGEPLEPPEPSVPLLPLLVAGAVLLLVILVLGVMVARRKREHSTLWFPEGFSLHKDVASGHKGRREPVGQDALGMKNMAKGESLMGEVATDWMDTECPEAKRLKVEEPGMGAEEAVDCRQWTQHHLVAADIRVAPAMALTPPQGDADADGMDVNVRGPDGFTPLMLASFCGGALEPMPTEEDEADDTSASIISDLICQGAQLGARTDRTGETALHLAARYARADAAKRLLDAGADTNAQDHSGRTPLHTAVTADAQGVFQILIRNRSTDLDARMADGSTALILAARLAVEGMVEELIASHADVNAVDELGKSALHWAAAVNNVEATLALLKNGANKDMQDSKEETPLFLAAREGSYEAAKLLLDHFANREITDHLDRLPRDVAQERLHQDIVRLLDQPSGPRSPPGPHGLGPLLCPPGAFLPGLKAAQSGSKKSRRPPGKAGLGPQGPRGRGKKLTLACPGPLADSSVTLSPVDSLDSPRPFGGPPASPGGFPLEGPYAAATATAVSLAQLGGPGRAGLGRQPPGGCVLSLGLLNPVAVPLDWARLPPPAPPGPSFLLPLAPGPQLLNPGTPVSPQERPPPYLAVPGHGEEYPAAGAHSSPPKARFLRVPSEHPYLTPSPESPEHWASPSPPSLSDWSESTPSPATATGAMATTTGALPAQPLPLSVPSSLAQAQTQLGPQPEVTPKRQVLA

SMILES | composite z-score [1] | composite z-score [2] | composite z-score [3] | composite z-score [4] | composite z-score [5] | composite z-score [6] | composite z-score [7] | z-score [8] | composite z-score [9] | composite z-score [10] | composite z-score [11] | z-score [12] | z-score [13] | z-score [14] | composite z-score [15] | z-score [16] | composite z-score [17] | composite z-score [18] | composite z-score [19] | composite z-score [20]
COc1cc(CO)cc(I)c1O[C@H]1C=C(C(=O)NCCO)C[C@@H](N(Cc2ccc(F)cc2)C(=O)C2CCCO2)[C@@H]1O (stereo not given in full) | -0.625 | 0.114 | -0.057 | 0.122 | 0.159 | -0.0002 | 0.547 | -0.851 (inactive) | 0.0494 | 0.142 | -0.516 | -0.558 (inactive) | -0.389 (inactive) | -0.188 (inactive) | -0.492 | 3.2 (inactive) | -0.116 | 0.0313 | -0.331 | -0.158
COCC(=C=CC[C@H](O)c1cccc(OCCO)c1)C[C@H](O)c1ccccn1 | -0.203 | -0.3 | -0.135 | 0.18 | -0.542 | 1.24 | 1.44 | 0.0158 (inactive) | 0.395 | -0.0618 | 1.02 | 0.941 (inactive) | 0.44 (inactive) | 0.371 (inactive) | 1.88 | 0.559 (inactive) | -0.166 | 0.704 | 0.0673 | 0.0149
C=CCN1C(=O)[C@]2(CC=C)N=C(c3ccc(OCCCO)cc3)O[C@@H]2c2ccccc21 | 0.967 | 0.194 | 0.123 | 0.0547 | 1.05 | 1.03 | 1.26 | -1.86 (inactive) | 0.61 | 0.0327 | 1.45 | -1.76 (inactive) | -2.79 (inactive) | 0.164 (inactive) | 3.13 | 1.02 (inactive) | 0.266 | 1.33 | 1.08 | 0.038
COC(=O)[C@@]1(Cc2ccccc2)[C@H]2c3cc(C(=O)N4CCCC4)n(Cc4ccsc4Br)c3C[C@H]2CN1C(=O)c1ccccc1 | 0.166 | -0.411 | 0.281 | 0.682 | 1.72 | 1.46 | 1.18 | -0.444 (inactive) | 1.51 | 0.155 | 0.12 | 0.333 (inactive) | 1.22 (inactive) | 1.35 (inactive) | 3.43 | -0.575 (inactive) | 0.41 | -0.142 | 1.05 | 0.272
C=CCC(OC(C)=O)[C@@H]1[C@@H](N(Cc2cc3ccccc3o2)C(=O)c2ccc(C)cc2)c2cc(OCCCO)ccc2N1C(=O)Cc1ccc2ccccc2c1 (stereo not given in full) | 0.222 | -0.603 | 0.0755 | 0.113 | -0.242 | -0.0075 | -0.345 | -0.286 (inactive) | 0.292 | 0.107 | -0.208 | 0.627 (inactive) | -0.423 (inactive) | 0.469 (inactive) | 0.0257 | 2.18 (inactive) | 0.18 | 1.81 | -0.725 | -0.094
O=C(CS)NCCCCCCNC(=O)[C@@H]1C[C@@H]2C(=O)N3CCC[C@H]3C(=O)N2[C@@H]1c1cccc(OCCO)c1 | 0.145 | 0.804 | 0.109 | 0.256 | 0.407 | 1.28 | 0.911 | 1.05 (inactive) | -0.022 | -0.0645 | 1.35 | -1.69 (inactive) | 0.335 (inactive) | -0.365 (inactive) | 2.35 | 1.2 (inactive) | 0.177 | 0.488 | 1 | 0.0195
O=C(CS)NCCCCCCNC(=O)[C@H]1C[C@H]2C(=O)N[C@@H](Cc3ccccc3)C(=O)N2[C@H]1c1cccc(OCCO)c1 | -0.165 | 0.605 | 0.0465 | 1.16 | 1.56 | 1.36 | 1.41 | 0.328 (inactive) | 0.928 | -0.145 | 1.54 | 0.646 (inactive) | 0.311 (inactive) | 1.15 (inactive) | 2.81 | -0.23 (inactive) | 0.118 | 1.6 | 1.02 | 0.14
CCN(CC)c1ccc(N2CC=CC34O[C@@H]5/C=C\CCC(C)OC(=O)C5[C@H]3C(=O)N(CCO)[C@@H]4C2=O)cc1 (stereo not given in full) | 0.478 | -0.476 | -0.103 | -0.57 | -0.331 | 1.57 | 1.15 | 1.16 (inactive) | -1.17 | -0.134 | 1.2 | -1.27 (inactive) | -2.02 (inactive) | -0.806 (inactive) | 3.17 | 0.565 (inactive) | -0.134 | -0.563 | 0.0541 | -0.203
COC(=O)[C@@]1(Cc2ccccc2)[C@H]2c3cc(C(=O)N4CCCC4)n(Cc4cc(F)cc5c4OCOC5)c3C[C@H]2CN1C(=O)c1ccccc1 | 0.752 | -0.234 | 0.356 | 0.762 | 1.73 | 1.1 | 1.22 | -0.223 (inactive) | 0.929 | -0.0905 | -0.149 | 1.33 (inactive) | 1.17 (inactive) | 0.509 (inactive) | 3.29 | -0.542 (inactive) | 0.331 | -0.584 | 0.924 | 0.115
C=CCC(OC(C)=O)[C@@H]1[C@@H](N(Cc2ccc(-c3ccccc3)cc2)C(=O)c2cccc3ccccc23)c2cc(OCCCO)ccc2N1C(=O)Cc1ccc2ccccc2c1 (stereo not given in full) | -0.144 | 0.407 | -0.0445 | 0.237 | -0.101 | -0.278 | -0.621 | -0.873 (inactive) | -0.0377 | 0.154 | -0.419 | -0.554 (inactive) | -0.691 (inactive) | -0.311 (inactive) | 0.95 | 0.153 (inactive) | -0.0407 | 0.514 | -0.377 | -0.123
